Laboratory results from PubChem BioAssay.
Active and inactive are the calls of the source. No rule for the calls is given here.

Assay: fluorescence interference in NS3h assay format, artefact control for HCV NS3 helicase inhibitor project, biochemical, NIH Clinical Collection (AID 743272);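 also: HCV NS3 helicase with a Cy5 labelled single stranded DNA probe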
Settings: fluorescence interference counterscreen, stronger effect = lower value

CC#C[C@]1(O)CC[C@H]2[C@@H]3CCC4=CC(=O)CCC4=C3[C@@H](c3ccc(N(C)C)cc3)C[C@@]21C
fluorescence ratio: 0.97 (inactive)
